# Test results from PubChem BioAssay (NCATS).
# Several values for one entry are separate records, joined by “and”; a condition that tells them apart may be missing. Equal entries are not always repeated. Records with an inconclusive call do not appear. Activity calls are given as the source filed them. Unless noted, calls come from the whole dose curve; as a rule, active = well fitted curve in the direction sought with a large enough effect; inconclusive = small, poorly fitted or top-dose-only effect, or another doubt; inactive = no such curve, though single readings can be large; an effect the other way counts as inactive or inconclusive.
# What was measured:
# [1] = target: Arylsulfatase A (Homo sapiens) (UniProt P15289); test: qHTS screen for enhancers of Arylsulfatase A (ASA1): LOPAC Validation Assay (AID 720538)
# In short: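 SV40-transformed skin fibroblasts from an MLD patient (ASA-I179S) were treated with compounds for 48h at 37 degree C, then lysed with 0.5mM pNCS final substrate for 14h at room temperature; NaOH stop, fluorescence read (Ex=525 nm; Em=598 nm).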
# [2] = qHTS for compounds that reverse cellular toxicity of Amyloid beta (A-beta) peptide in yeast: LOPAC Validation Assay (AID 720559);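 note: plate controls were DMSO for no effect and equimolar ferric chloride plus clioquinol rescue for full effect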
# In short: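 Yeast cells expressing toxic A-beta were combined with pinned compounds in growth medium and incubated 48 hr at 30 C. Growth was read as absorbance at 600 nm and normalized to DMSO and to an equimolar FeCl3/clioquinol positive control.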
# [3] = qHTS for Activators of Parkin Expression: LOPAC Validation Assay (NLuc Reporter) (AID 720572;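 note: 0% = DMSO and 100% = positive control compound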)
# In short: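 Neuronal cells with a Parkin promoter-driven FLuc/NLuc coincidence reporter were treated 24 h at 37 C in 7-point dose response (LOPAC). NLuc luminescence read after FLuc; signals normalized to DMSO and positive control (100%).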
# [4] = qHTS for Activators of Parkin Expression: LOPAC Validation Assay (FLuc Reporter) (AID 720573;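 note: 0% = DMSO and 100% = positive control compounds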)
# In short: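 Neuronal cell line stably carrying FLuc/NLuc coincidence reporter under Parkin promoter; cells plated 24 h, then compounds added in 7-point dose response for 24 h at 37 C. FLuc luminescence read; normalized to DMSO and positive control (100%).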
# [5] = target: T1, Hexokinase-4 (Homo sapiens) + Glucokinase regulatory protein (Homo sapiens) (UniProt P35557+Q14397); test: qHTS assay for inhibitors of recombinant human GCK-GKRP interaction: Diaphorase-coupled assay (AID 743205)
# In short: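 GST-GCK (10 nM) with FLAG-GKRP (10 nM), 5 mM glucose and 0.4 mM ATP in pH 7.6 Hepes; compounds preincubated 20 min with substrate. G6PDH/diaphorase coupling converts resazurin to resorufin, read kinetically (ex 525/em 590 nm) for 30 min.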
# [6] = target: T1, Hexokinase-4 (Homo sapiens) + Glucokinase regulatory protein (Homo sapiens); test: qHTS assay for inhibitors of recombinant human GCK-GKRP interaction: HTRF assay (AID 743207);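 note: 0% = DMSO with GCK present and -100% = DMSO wells lacking GCK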
# In short: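 GST-GCK and FLAG-GKRP (5 nM each) were combined with 2 uM S6P in pH 7.1 Hepes/MgCl2/KCl/DTT buffer, then compound and anti-FLAG XL665/anti-GST K antibodies were added. After 60 min at room temperature, HTRF 665/615 nm emission was read.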
# [7] = qHTS Assay for Identifying Gametocytocidal Compounds (AID 743244);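 note: % is set by controls: 0 for no effect and ±100 for the full control effect; actives lower the fluorescent signal which means gametocytes are killed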; settings: P. falciparum 3D7 stage III-V gametocytes, alamarBlue, 72 h; max response: stronger effect = lower value
# In short: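 Stage III-V P. falciparum 3D7 gametocytes, 20,000 per well, were exposed to compounds for 72 h at 37C, 5% CO2. AlamarBlue was then added for 24 h and viability was read as fluorescence at Ex 525/Em 598 nm.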
# [8] = qHTS profiling of the MIPE4 collection as inhibitors of Plasmodium falciparum (3D7) proliferation (AID 743344; call rule not given here;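 note: scaled between DMSO vehicle wells and 0.29 µM artemisinin as full inhibition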); settings: P. falciparum 3D7 in erythrocytes, SYBR Green DNA fluorescence, 72 h; at 28.5 µM (top of the series) unless noted
# In short: (§1)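 Erythrocytes infected with P. falciparum (0.3% parasitemia, 2.5% hematocrit) incubated with compounds 72 h at 37 C, 5% CO2. Lysis with saponin/Triton buffer containing SYBR Green I, overnight at room temperature in the dark; DNA fluorescence (485/535 nm) normalised to 0.29 uM artemisinin and DMSO.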
# [9] = qHTS profiling of the MIPE4 collection as inhibitors of Plasmodium falciparum (DD2) proliferation (AID 743345; call rule not given here); settings: P. falciparum Dd2 in erythrocytes, SYBR Green DNA, 72 h; at 28.5 µM (top of the series) unless noted
# In short: as §1
# [10] = qHTS profiling of the MIPE4 collection as inhibitors of Plasmodium falciparum (DD2) proliferation (Rep 2) (AID 743346; call rule not given here); settings: P. falciparum Dd2 in erythrocytes, SYBR Green DNA, 72 h; at 28.5 µM (top of the series) unless noted
# In short: as §1
# [11] = qHTS profiling of the MIPE4 collection as inhibitors of Plasmodium falciparum (HB3) proliferation (AID 743347; call rule not given here;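 note: plate controls were DMSO vehicle wells for no effect and artemisinin wells for full effect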); settings: P. falciparum HB3 in erythrocytes, SYBR Green DNA, 72 h; at 28.5 µM (top of the series) unless noted
# In short: as §1
# [12] = High-throughput drug toxicity screening in the BPDCN cell line Gen2.2 (AID 1224824; call rule not given here;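 note: cells exposed to compounds for 48 h before reading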); settings: Gen2.2 BPDCN cells; at 45.8 µM (top of the series) unless noted
# In short: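 Gen2.2 cells (500/well) in phenol red-free RPMI with 10% FBS were exposed to compounds for 48 h at 37 °C, 5% CO2. Viability was read by CellTiter-Glo luminescence and normalized to DMSO (100%) and 9.2 uM bortezomib (0%).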
# [13] = qHTS for small molecule inhibitors of Yes1 kinase: Counter Assay (AID 686950);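 note: no kinase present so only ADP-Glo detection of a fixed ADP amount is tested; luminescence from ADP-Glo reporting ADP in a fixed ATP and ADP mixture; 0% = DMSO wells with ATP plus ADP and -100% = ATP-only wells without ADP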
# In short: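 Enzyme-free detection counter-screen: compounds preincubated 20 min in buffer, then 0.08 mM ATP plus 0.02 mM ADP added for 60 min at room temperature; ADP-Glo luminescence. Buffer 50 mM Tris pH 7.5, 10 mM MgCl2, 150 mM NaCl; normalized to ATP+ADP and ATP-only controls.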
# [14] = qHTS assay for small molecule agonists of the antioxidant response element (ARE) signaling pathway measured by Nrf2-dependant transcriptional activity (AID 720636; active = well fitted curve in the direction sought with a large enough effect in the repeat runs; an effect the other way counts as inactive or inconclusive; note: % of control where 0% means no effect)
# In short: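 ARE-luc HepG2 cells carrying an Nrf2-responsive luciferase reporter, in medium with 1% dialyzed FBS, exposed to compound for 16 hr at 37 C, 5% CO2. Luminescence read 30 min after ONE-Glo addition.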
# [15] = qHTS assay for small molecule agonists of the antioxidant response element (ARE) signaling pathway measured by Nrf2-dependant transcriptional activity - cell viability counter screen (AID 720653; active = well fitted curve in the direction sought with a large enough effect in the repeat runs; an effect the other way counts as inactive or inconclusive; note: % is set by controls: 0 for no effect and ±100 for the full control effect); settings: ARE-bla HepG2 viability, CellTiter-Glo ATP luminescence, 16 h; max response: stronger effect = lower value
# In short: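 ARE-bla HepG2 cells treated with compounds for 16 h at 37C; this counter screen measures viability as intracellular ATP by CellTiter-Glo luminescence after 30 min at room temperature.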
# [16] = qHTS assay for cell viability of HEK293 cells (AID 743288); settings: ATP luminescence (CellTiter-Glo), 18 h; max response: stronger effect = lower value; note: % is set by controls: 0 for no effect and ±100 for the full control effect; nearly all actives have a fitted effect of over 50% in size
# In short: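 Parental HEK293 cells were seeded at 2,000 cells/well, rested at least 5 h at 37 C, then exposed to compounds in DMSO for 18 h at 37 C. Viability was read as ATP-dependent luciferase luminescence after 30 min at room temperature.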
# [17] = qHTS assay for cell viability of the p53RE-bla HCT-116 cell line (AID 743292); note: % is set by controls: 0 for no effect and ±100 for the full control effect; nearly all actives have a fitted effect of over 55% in size
# In short: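 CellSensor p53RE-bla HCT-116 cells (4,000/well) pre-incubated 5 h at 37 C, then exposed to compounds in DMSO for 16 h at 37 C. Viability read as ATP content by CellTiter-Glo luminescence after 30 min at room temperature.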
# [18] = qHTS profiling for inhibitors of Plasmodium falciparum (3D7) proliferation (AID 743322; call rule not given here;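 note: infected erythrocytes exposed to compound for 72 h before lysis; 100% = DMSO vehicle wells and 0% = 0.29 µM artemisinin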); settings: P. falciparum 3D7 proliferation; at 28.7 µM (top of the series) unless noted
# In short: as §1
# [19] = qHTS profiling for inhibitors of Plasmodium falciparum (HB3) proliferation (AID 743324); settings: Plasmodium falciparum HB3 blood-stage proliferation; at 28.7 µM (top of the series) unless noted;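 note: 100% = DMSO vehicle wells and 0% = artemisinin-treated control wells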
# In short: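 P. falciparum HB3 grown in erythrocytes (0.3% parasitemia, 2.5% hematocrit final) with compound for 72 h at 37 C, 5% CO2. Parasite DNA detected by SYBR Green after saponin/triton lysis overnight; normalized to 0.29 uM artemisinin and DMSO.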
# [20] = qHTS assay for small molecule antagonists of the retinoid-related orphan receptor gamma (ROR-gamma) signaling pathway - cell viability counter screen (AID 720652; active = well fitted curve in the direction sought with a large enough effect in the repeat runs; an effect the other way counts as inactive or inconclusive;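 note: compound exposure lasted 16 hr before ATP read; % is set by controls: 0 for no effect and ±100 for the full control effect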)
# In short: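 Luminescence from CellTiter-Glo after 30 min at room temperature reported cellular ATP as the cytotoxicity measure. Cells were the CHO reporter line with doxycycline-induced ROR-gamma expression, exposed to compound for 16 hr at 37 C.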
# Chain of Arylsulfatase A (Homo sapiens) (P15289 whole entry, looked up): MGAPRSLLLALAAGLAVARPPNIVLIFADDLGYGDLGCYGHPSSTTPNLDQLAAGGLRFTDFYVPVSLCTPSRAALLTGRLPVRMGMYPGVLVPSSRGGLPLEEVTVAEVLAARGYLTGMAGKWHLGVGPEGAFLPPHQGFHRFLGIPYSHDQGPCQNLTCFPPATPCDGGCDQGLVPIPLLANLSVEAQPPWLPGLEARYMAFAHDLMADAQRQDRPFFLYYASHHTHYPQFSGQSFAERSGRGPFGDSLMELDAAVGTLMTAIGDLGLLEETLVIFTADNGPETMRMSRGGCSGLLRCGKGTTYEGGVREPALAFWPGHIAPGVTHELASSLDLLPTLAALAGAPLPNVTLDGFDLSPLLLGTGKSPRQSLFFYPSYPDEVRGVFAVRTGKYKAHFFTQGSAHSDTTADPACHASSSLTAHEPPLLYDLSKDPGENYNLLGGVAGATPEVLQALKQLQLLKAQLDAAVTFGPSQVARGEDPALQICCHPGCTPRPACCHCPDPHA
# T1 sequence (P35557 whole entry, looked up): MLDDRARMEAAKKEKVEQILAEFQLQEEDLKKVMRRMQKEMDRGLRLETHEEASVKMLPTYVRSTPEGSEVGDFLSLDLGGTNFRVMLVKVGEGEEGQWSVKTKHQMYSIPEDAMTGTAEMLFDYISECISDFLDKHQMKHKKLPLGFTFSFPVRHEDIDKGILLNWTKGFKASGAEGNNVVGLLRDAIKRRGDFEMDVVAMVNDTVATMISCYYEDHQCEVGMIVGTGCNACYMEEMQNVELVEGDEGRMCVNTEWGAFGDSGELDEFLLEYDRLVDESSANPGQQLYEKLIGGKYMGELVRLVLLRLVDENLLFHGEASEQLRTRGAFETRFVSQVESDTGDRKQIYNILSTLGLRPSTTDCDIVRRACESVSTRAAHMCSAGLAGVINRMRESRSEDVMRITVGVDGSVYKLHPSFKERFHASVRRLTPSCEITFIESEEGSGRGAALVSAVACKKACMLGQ
# T1 sequence (Q14397 whole entry, looked up): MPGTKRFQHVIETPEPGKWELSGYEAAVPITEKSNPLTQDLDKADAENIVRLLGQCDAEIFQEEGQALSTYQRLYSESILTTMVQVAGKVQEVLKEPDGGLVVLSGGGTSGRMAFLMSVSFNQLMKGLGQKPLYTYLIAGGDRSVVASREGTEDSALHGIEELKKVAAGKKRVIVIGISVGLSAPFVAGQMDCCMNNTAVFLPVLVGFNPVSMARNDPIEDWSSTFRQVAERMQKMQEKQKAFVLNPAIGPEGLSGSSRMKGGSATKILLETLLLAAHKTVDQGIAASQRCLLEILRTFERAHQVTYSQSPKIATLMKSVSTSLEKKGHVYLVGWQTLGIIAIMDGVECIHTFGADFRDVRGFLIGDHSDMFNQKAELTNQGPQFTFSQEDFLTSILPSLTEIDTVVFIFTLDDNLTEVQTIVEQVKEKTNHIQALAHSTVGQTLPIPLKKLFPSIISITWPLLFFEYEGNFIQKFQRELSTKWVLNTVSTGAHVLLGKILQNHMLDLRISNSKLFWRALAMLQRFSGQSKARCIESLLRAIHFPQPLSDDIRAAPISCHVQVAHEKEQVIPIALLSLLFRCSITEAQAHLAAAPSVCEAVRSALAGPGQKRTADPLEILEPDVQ
SMILES,Potency [1],outcome [2],outcome [3],Potency [4],outcome [5],outcome [6],max response [7],"parasite growth, % of DMSO control [8] [%]","parasite growth remaining, % of DMSO control (lower = more inhibition) [9] [%]","parasite growth, % of control (lower = inhibition) [10] [%]","growth, % of control [11] [%]","cell viability, % of control (lower = more cytotoxic) [12] [%]",outcome [13],Potency [14],max response [15],max response [16],Potency [17],remaining parasite growth % (stronger effect = lower value) [18],"remaining proliferation (% of control), lower = more inhibition [19]",outcome [20]
NCCCCNCCCN,inactive,inactive,inactive,inactive,inactive,inactive,11.2% (inactive),161,95.4,90.4,577,3.46,,,,,,,,
Nc1nc(Cl)nc2c1ncn2[C@H]1C[C@H](O)[C@@H](CO)O1,,,,,,,30.7% (inactive) and 5.06% (inactive),102,90.9,114,103,93.3,inactive,inactive,-12.8% (inactive),-15% (inactive),inactive,83.8% [at 57.5 µM],,
C[C@@H](N)C1CCC(C(=O)Nc2ccncc2)CC1 (some centres not stated),inactive,inactive,inactive,inactive,inactive,inactive,-0.932% (inactive) and 18% (inactive),,91.5,78.9,72.6,84.4,inactive,,,,,103%,94.3%,
O=C1c2ccccc2-c2n[nH]c3cccc1c23,inactive,inactive,,,inactive,inactive,-3.57% (inactive) and 13.7% (inactive),,93,,85.2,84.7,,,,,,,,
NS(=O)(=O)c1cc(C(=O)O)c(NCc2ccco2)cc1Cl,,,,,,,3.33% (inactive),58.2,103,,84.6,75.9,inactive,inactive,0.113% (inactive) and -9.05% (inactive),5.51% (inactive) and -8.33% (inactive),inactive,,,inactive
COc1ccc2cc([C@H](C)C(=O)O)ccc2c1,inactive,inactive,inactive,inactive,inactive,inactive,18.3% (inactive) and 6.4% (inactive),,100,91,102,127,,,,,,,,
COc1ccccc1N1CCN(CCN(C(=O)C2CCCCC2)c2ccccn2)CC1,inactive,inactive,inactive,inactive,inactive,inactive,6.13% (inactive),,78.2,40.7,83.7,39.9,,,,,,,,
Cc1cccc(-c2[nH]ncc2-c2ccc3ncccc3n2)n1,,,,,,,-4.01% (inactive),74.7,94.4,,52.8,759,inactive,,,,,92.9% [at 57.5 µM],89.3% [at 57.5 µM],
